Legend:
BUB1 = tested on: BUB1; design: species or system human, MV4-11 + K-562 + COLO205 + SK-N-BE2 + OVCAR-8; conditions: read-out: apparent Kd; compound concentrations: 100 nM and 1000 nM (sheet 'Samples'), CATDS: 2.1802873020005002E-2; n = 1
CDC42BPA = tested on: CDC42BPA; design: species or system human, MV4-11 + K-562 + COLO205 + SK-N-BE2 + OVCAR-8; conditions: read-out: apparent Kd; compound concentrations: 100 nM and 1000 nM (sheet 'Samples'), CATDS: 2.9689579346921902E-2; n = 1
CDC42BPB = tested on: CDC42BPB; design: species or system human, MV4-11 + K-562 + COLO205 + SK-N-BE2 + OVCAR-8; conditions: read-out: apparent Kd; compound concentrations: 100 nM and 1000 nM (sheet 'Samples'), CATDS: 2.9604428475736501E-2; n = 1
CDC42BPG = tested on: CDC42BPG; design: species or system human, MV4-11 + K-562 + COLO205 + SK-N-BE2 + OVCAR-8; conditions: read-out: apparent Kd; compound concentrations: 100 nM and 1000 nM (sheet 'Samples'), CATDS: 3.5199852415490701E-2; n = 1
CDC7 = tested on: CDC7; design: species or system human, MV4-11 + K-562 + COLO205 + SK-N-BE2 + OVCAR-8; conditions: read-out: apparent Kd; compound concentrations: 100 nM and 1000 nM (sheet 'Samples'), CATDS: 2.6746378417374699E-2; n = 1
CDK4 = tested on: CDK4; design: species or system human, MV4-11 + K-562 + COLO205 + SK-N-BE2 + OVCAR-8; conditions: read-out: apparent Kd; compound concentrations: 100 nM and 1000 nM (sheet 'Samples'), CATDS: 2.4664855297043799E-2; n = 1
CLK4 = tested on: CLK4; design: species or system human, MV4-11 + K-562 + COLO205 + SK-N-BE2 + OVCAR-8; conditions: read-out: apparent Kd; compound concentrations: 100 nM and 1000 nM (sheet 'Samples'), CATDS: 2.52027212323017E-2; n = 1
DYRK1A = tested on: DYRK1A; design: species or system human, MV4-11 + K-562 + COLO205 + SK-N-BE2 + OVCAR-8; conditions: read-out: apparent Kd; compound concentrations: 100 nM and 1000 nM (sheet 'Samples'), CATDS: 2.7886290868283401E-2; n = 1
GSK3A = tested on: GSK3A; design: species or system human, MV4-11 + K-562 + COLO205 + SK-N-BE2 + OVCAR-8; conditions: read-out: apparent Kd; compound concentrations: 100 nM and 1000 nM (sheet 'Samples'), CATDS: 3.2478486549428802E-2; n = 1
GSK3B = tested on: GSK3B; design: species or system human, MV4-11 + K-562 + COLO205 + SK-N-BE2 + OVCAR-8; conditions: read-out: apparent Kd; compound concentrations: 100 nM and 1000 nM (sheet 'Samples'), CATDS: 2.76286010769239E-2; n = 1
NNT = tested on: NNT; design: species or system human, MV4-11 + K-562 + COLO205 + SK-N-BE2 + OVCAR-8; conditions: read-out: apparent Kd; compound concentrations: 100 nM and 1000 nM (sheet 'Samples'), CATDS: 2.2589714418096801E-2; n = 1
PIM1 = tested on: PIM1; design: species or system human, MV4-11 + K-562 + COLO205 + SK-N-BE2 + OVCAR-8; conditions: read-out: apparent Kd; compound concentrations: 100 nM and 1000 nM (sheet 'Samples'), CATDS: 3.4638112150075201E-2; n = 1
PKN1 = tested on: PKN1; design: species or system human, MV4-11 + K-562 + COLO205 + SK-N-BE2 + OVCAR-8; conditions: read-out: apparent Kd; compound concentrations: 100 nM and 1000 nM (sheet 'Samples'), CATDS: 6.9293964383533801E-2; n = 1
PKN2 = tested on: PKN2; design: species or system human, MV4-11 + K-562 + COLO205 + SK-N-BE2 + OVCAR-8; conditions: read-out: apparent Kd; compound concentrations: 100 nM and 1000 nM (sheet 'Samples'), CATDS: 0.13828274878435901; n = 1
PKN3 = tested on: PKN3; design: species or system human, MV4-11 + K-562 + COLO205 + SK-N-BE2 + OVCAR-8; conditions: read-out: apparent Kd; compound concentrations: 100 nM and 1000 nM (sheet 'Samples'), CATDS: 2.6445492378014E-2; n = 1
PRKACA = tested on: PRKACA; design: species or system human, MV4-11 + K-562 + COLO205 + SK-N-BE2 + OVCAR-8; conditions: read-out: apparent Kd; compound concentrations: 100 nM and 1000 nM (sheet 'Samples'), CATDS: 2.2371204771335199E-2; n = 1
PRKCA = tested on: PRKCA; design: species or system human, MV4-11 + K-562 + COLO205 + SK-N-BE2 + OVCAR-8; conditions: read-out: apparent Kd; compound concentrations: 100 nM and 1000 nM (sheet 'Samples'), CATDS: 3.9494099322939E-2; n = 1
PRKCB = tested on: PRKCB; design: species or system human, MV4-11 + K-562 + COLO205 + SK-N-BE2 + OVCAR-8; conditions: read-out: apparent Kd; compound concentrations: 100 nM and 1000 nM (sheet 'Samples'), CATDS: 4.76963750103866E-2; n = 1
PRKCD = tested on: PRKCD; design: species or system human, MV4-11 + K-562 + COLO205 + SK-N-BE2 + OVCAR-8; conditions: read-out: apparent Kd; compound concentrations: 100 nM and 1000 nM (sheet 'Samples'), CATDS: 6.0948363535237499E-2; n = 1
PRKCI = tested on: PRKCI; design: species or system human, MV4-11 + K-562 + COLO205 + SK-N-BE2 + OVCAR-8; conditions: read-out: apparent Kd; compound concentrations: 100 nM and 1000 nM (sheet 'Samples'), CATDS: 3.5414471461485103E-2; n = 1
PRKCQ = tested on: PRKCQ; design: species or system human, MV4-11 + K-562 + COLO205 + SK-N-BE2 + OVCAR-8; conditions: read-out: apparent Kd; compound concentrations: 100 nM and 1000 nM (sheet 'Samples'), CATDS: 2.3037545247832199E-2; n = 1
PRKG1 = tested on: PRKG1; design: species or system human, MV4-11 + K-562 + COLO205 + SK-N-BE2 + OVCAR-8; conditions: read-out: apparent Kd; compound concentrations: 100 nM and 1000 nM (sheet 'Samples'), CATDS: 3.8596421043345E-2; n = 1
PRKX;PRKY = tested on: PRKX;PRKY; design: species or system human, MV4-11 + K-562 + COLO205 + SK-N-BE2 + OVCAR-8; conditions: read-out: apparent Kd; compound concentrations: 100 nM and 1000 nM (sheet 'Samples'), CATDS: 4.0324961931199298E-2; n = 1
Q6ZSR9 = Q6ZSR9 (human, UniProt Q6ZSR9); design: species or system MV4-11 + K-562 + COLO205 + SK-N-BE2 + OVCAR-8; conditions: read-out: apparent Kd; compound concentrations: 100 nM and 1000 nM (sheet 'Samples'), CATDS: 2.23637013148167E-2; n = 1
Q6ZSR9, sequence (Q6ZSR9 whole entry, looked up): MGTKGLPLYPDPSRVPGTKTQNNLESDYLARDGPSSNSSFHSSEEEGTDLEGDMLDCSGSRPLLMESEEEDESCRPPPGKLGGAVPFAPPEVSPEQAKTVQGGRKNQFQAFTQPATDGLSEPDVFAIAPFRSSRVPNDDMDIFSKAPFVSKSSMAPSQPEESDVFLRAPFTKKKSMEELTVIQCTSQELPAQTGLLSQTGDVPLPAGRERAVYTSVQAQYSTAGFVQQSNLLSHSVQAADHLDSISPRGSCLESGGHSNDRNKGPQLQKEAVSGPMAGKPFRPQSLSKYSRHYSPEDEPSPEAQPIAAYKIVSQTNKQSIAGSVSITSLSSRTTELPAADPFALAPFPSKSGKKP

ROCK1 = tested on: ROCK1; design: species or system human, MV4-11 + K-562 + COLO205 + SK-N-BE2 + OVCAR-8; conditions: read-out: apparent Kd; compound concentrations: 100 nM and 1000 nM (sheet 'Samples'), CATDS: 0.20486846489085001; n = 1
ROCK2 = tested on: ROCK2; design: species or system human, MV4-11 + K-562 + COLO205 + SK-N-BE2 + OVCAR-8; conditions: read-out: apparent Kd; compound concentrations: 100 nM and 1000 nM (sheet 'Samples'), CATDS: 0.25564914108925302; n = 1
RPS6KA3 = tested on: RPS6KA3; design: species or system human, MV4-11 + K-562 + COLO205 + SK-N-BE2 + OVCAR-8; conditions: read-out: apparent Kd; compound concentrations: 100 nM and 1000 nM (sheet 'Samples'), CATDS: 2.2411381111350701E-2; n = 1
RPS6KA4 = tested on: RPS6KA4; design: species or system human, MV4-11 + K-562 + COLO205 + SK-N-BE2 + OVCAR-8; conditions: read-out: apparent Kd; compound concentrations: 100 nM and 1000 nM (sheet 'Samples'), CATDS: 2.93060004016619E-2; n = 1
RPS6KA5 = tested on: RPS6KA5; design: species or system human, MV4-11 + K-562 + COLO205 + SK-N-BE2 + OVCAR-8; conditions: read-out: apparent Kd; compound concentrations: 100 nM and 1000 nM (sheet 'Samples'), CATDS: 7.09289008095534E-2; n = 1
RPS6KB1 = tested on: RPS6KB1; design: species or system human, MV4-11 + K-562 + COLO205 + SK-N-BE2 + OVCAR-8; conditions: read-out: apparent Kd; compound concentrations: 100 nM and 1000 nM (sheet 'Samples'), CATDS: 3.4363243173278199E-2; n = 1

CCn1c(-c2nonc2N)nc2cncc(C(=O)NCCNC)c21 [GW876790X] showed a potency estimated from few doses (BUB1) of 2.4 µM, a potency estimated from few doses (CDC42BPA) of 0.783 µM and a potency estimated from few doses (CDC42BPB) of 0.79 µM. It also gave a potency estimated from few doses (CDC42BPG) of 0.498 µM, a potency estimated from few doses (CDC7) of 1.08 µM and a potency estimated from few doses (CDK4) of 1.43 µM. The potency estimated from few doses (CLK4) was 1.32 µM, the potency estimated from few doses (DYRK1A) was 0.944 µM and the potency estimated from few doses (GSK3A) was 0.612 µM. The potency estimated from few doses (GSK3B) was 0.971 µM, the potency estimated from few doses (NNT) was 2.03 µM and the potency estimated from few doses (PIM1) was 0.519 µM. It also gave a potency estimated from few doses (PKN1) of 0.118 µM, a potency estimated from few doses (PKN2) of 0.0351 µM and a potency estimated from few doses (PKN3) of 1.12 µM. The potency estimated from few doses (PRKACA) was 2.12 µM, the potency estimated from few doses (PRKCA) was 0.378 µM and the potency estimated from few doses (PRKCB) was 0.249 µM. It also gave a potency estimated from few doses (PRKCD) of 0.152 µM, a potency estimated from few doses (PRKCI) of 0.491 µM and a potency estimated from few doses (PRKCQ) of 1.87 µM. It also gave a potency estimated from few doses (PRKG1) of 0.399 µM, a potency estimated from few doses (PRKX;PRKY) of 0.361 µM and a potency estimated from few doses (Q6ZSR9) of 2.13 µM. It also gave a potency estimated from few doses (ROCK1) of 0.0191 µM, a potency estimated from few doses (ROCK2) of 0.0139 µM and a potency estimated from few doses (RPS6KA3) of 2.11 µM. For the same compound, the potency estimated from few doses (RPS6KA4) was 0.813 µM, the potency estimated from few doses (RPS6KA5) was 0.113 µM and the potency estimated from few doses (RPS6KB1) was 0.529 µM.

Reference: paper PMC11062922 (Nature Chemical Biology, 2023)
